{
  "source": "PubChem BioAssay (NCATS)",
  "note": "Results filed as inconclusive are left out. A number with no mark means an inactive call. Activity calls are given as the source filed them. The call rests on the fitted dose curve; in most records, active means well fitted cell-killing curve with a large enough effect; inconclusive means small, poorly fitted or top-dose-only effect; inactive means flat fitted curve, though single readings scatter. Potency means the concentration at half of the fitted maximal effect.",
  "data": [
    {"assay": "qHTS of pediatric cancer cell lines to identify multiple opportunities for drug repurposing: Primary screen for RD cells (AID 1347104); further: nearly all actives have a fitted effect of over 55% in size;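 on activity change, negative = cytotoxic: plate controls were DMSO for no effect and bortezomib for full effect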", "details": "RD rhabdomyosarcoma viability, CellTiter-Glo luminescence, 48 h; series mostly up to 46 µM; activity change, negative = cytotoxic: at the top concentration", "in_short": "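Viability was measured as metabolically active cells after 48 hours of treatment, read by CellTiter-Glo luminescence. Compounds were tested at multiple final concentrations, giving concentration-response curves.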", "units": {"activity change, negative = cytotoxic": "%"}, "values": [
      {"smiles": "OCC(O)C(O)C(O)CO", "note": "(stereo not drawn)", "activity change, negative = cytotoxic": -9.58},
      {"smiles": "Nc1nc(=O)n([C@H]2C[C@H](O)[C@@H](CO)O2)cc1F", "activity change, negative = cytotoxic": -19.5},
      {"smiles": "C[C@H]1[C@@H](OC(=O)CCC(=O)O)O[C@@H]2O[C@@]3(C)CC[C@@H]4[C@H](C)CC[C@@H]1[C@@]24OO3", "Potency": "1.66 µM (active)"},
      {"smiles": "Cc1cnc(Nc2ccc(CN3CCOCC3)cc2)nc1Nc1cccc(S(=O)(=O)NC(C)(C)C)c1", "Potency": "6.62 µM (active)"},
      {"smiles": "C[C@H](NC(=O)C(C#N)=Cc1cccc(Br)n1)c1ccccc1", "Potency": "33.2 µM (active)"},
      {"smiles": "COC(=O)[C@@H]1[C@H]2C[C@@H]3c4[nH]c5ccccc5c4CCN3C[C@@H]2CC[C@@H]1O", "activity change, negative = cytotoxic": -21},
      {"smiles": "C=C(C)[C@@H]1CC[C@]2(C(=O)O)CC[C@]3(C)[C@H](CC[C@@H]4[C@@]5(C)CC[C@H](O)C(C)(C)[C@@H]5CC[C@]43C)[C@@H]12", "activity change, negative = cytotoxic": -5.5},
      {"smiles": "CC(C)C[C@H](NC(=O)[C@@H](NC(=O)c1cccc(-c2ccccc2)n1)[C@@H](C)O)B(O)O", "Potency": "0.118 µM (active)"},
      {"smiles": "CCN(C(=O)c1c(O)c2c(Cl)cccc2n(C)c1=O)c1ccccc1", "activity change, negative = cytotoxic": -2.19},
      {"smiles": "CCS(=O)(=O)Nc1ccc2[nH]c(O)c(C(=Nc3ccc(CN4CCCCC4)cc3)c3ccccc3)c2c1", "Potency": "0.469 µM (active)"},
      {"smiles": "c1coc(CNc2ncnc3nc[nH]c23)c1", "activity change, negative = cytotoxic": 0.719},
      {"smiles": "CCOc1cc2c(c(F)c1OCC)C(=N)N(CC(=O)c1cc(N3CCOCC3)c(OC)c(C(C)(C)C)c1)C2", "Potency": "16.6 µM (active)"},
      {"smiles": "CC[C@H]1OC(=O)[C@H](C)[C@@H](O[C@H]2C[C@@](C)(OC)[C@@H](O)[C@H](C)O2)[C@H](C)[C@@H](O[C@@H]2O[C@@H](C)C[C@H](N(C)C)[C@@H]2O)[C@](C)(O)C[C@@H](C)C(=O)[C@H](C)[C@@H](O)[C@]1(C)O", "activity change, negative = cytotoxic": -24.3}
    ]}
  ]
}
